Inconclusive results are not listed. Entries that show only a call come without a potency. The source made the active and inactive calls. Calls come from the whole dose curve; as a rule, active = well fitted curve in the direction sought with a large enough effect; inconclusive = small, poorly fitted or top-dose-only effect, or another doubt; inactive = no such curve, though single readings can be large; an effect the other way counts as inactive or inconclusive.
Legend:
[1] = target: Glutathione peroxidase 1 (Homo sapiens) (UniProt P07203); assay: Primary qHTS Assay for Inhibitors of Recombinant Selenoprotein Glutathione Peroxidase 1 (GPX1) (AID 1845191); note: nearly all actives have a fitted effect of over 65% in size
Glutathione peroxidase 1 (Homo sapiens), sequence (P07203 whole entry, looked up): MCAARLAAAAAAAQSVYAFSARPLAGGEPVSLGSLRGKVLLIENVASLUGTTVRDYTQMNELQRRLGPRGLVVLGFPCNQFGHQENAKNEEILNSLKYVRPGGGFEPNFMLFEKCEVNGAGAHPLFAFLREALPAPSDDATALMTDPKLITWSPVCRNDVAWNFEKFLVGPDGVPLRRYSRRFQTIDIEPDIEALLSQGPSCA
In short: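 GPX1 10 nM, GR 100 nM, GSH 1 mM, NADPH 0.5 mM, CHP 0.5 mM (final). 30-min cpd preincubation, RT. Ex340/Em450 read t=0, t=15 min.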

[2] = target: Phospholipid hydroperoxide glutathione peroxidase GPX4 (Homo sapiens) (UniProt P36969); assay: Primary qHTS Assay for Inhibitors of Recombinant Selenoprotein Glutathione Peroxidase 4 (GPX4) (AID 1845192); note: nearly all actives have a fitted effect of over 65% in size
Phospholipid hydroperoxide glutathione peroxidase GPX4 (Homo sapiens), sequence (P36969 whole entry, looked up): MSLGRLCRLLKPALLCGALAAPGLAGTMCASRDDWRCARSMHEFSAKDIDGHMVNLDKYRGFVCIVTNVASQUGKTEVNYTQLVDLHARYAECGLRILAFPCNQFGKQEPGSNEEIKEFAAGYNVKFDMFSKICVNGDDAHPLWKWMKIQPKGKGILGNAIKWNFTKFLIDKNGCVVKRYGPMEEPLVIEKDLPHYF
In short: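 qHTS, GR-coupled: GPX4 200 nM + cpd 30 min RT → GSH 1 mM, NADPH 0.5 mM, GR 100 nM → CHP 0.5 mM start; fluor 340/450 at t0 and t15 min; no-enzyme wells as control.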

[3] = target: Metallo-beta-lactamase type 2 (Klebsiella pneumoniae) (UniProt C7C422); assay: qHTS to identify inhibitors of the New Delhi Metallo-beta-lactamase (NDM): assay validation screen against the NCATS LOPAC Collection (AID 1794843);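 note: nitrocefin turnover by NDM-1 measured as 485 nm absorbance at plateau; series mostly up to about 38 µM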
Metallo-beta-lactamase type 2 (Klebsiella pneumoniae), sequence (C7C422 whole entry, looked up): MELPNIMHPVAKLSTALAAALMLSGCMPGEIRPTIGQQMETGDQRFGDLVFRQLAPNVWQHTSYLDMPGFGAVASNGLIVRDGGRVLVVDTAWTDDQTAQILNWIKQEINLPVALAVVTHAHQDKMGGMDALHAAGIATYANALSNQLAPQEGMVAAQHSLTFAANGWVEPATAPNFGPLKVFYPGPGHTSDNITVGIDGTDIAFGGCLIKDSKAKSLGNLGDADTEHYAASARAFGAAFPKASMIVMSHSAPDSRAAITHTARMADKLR
In short: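 NDM-1 at 2 nM final in 50 mM HEPES pH 7.0, 1 uM ZnSO4, 0.01% Tween20, preincubated with LOPAC compounds pinned in DMSO; 50 uM nitrocefin (stock) added. Hydrolysis read as absorbance at 485 nm in the plateau phase.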

SMILES | Potency [1] | Potency [2] | Potency [3]
NC(N)=N[C@@H](CCC(=O)O)C(=O)O | inactive | inactive | –
O=c1cc(-c2ccccc2)[nH]c2nc(Cl)ccc12 | inactive | inactive | –
CC(=O)NCCc1c[nH]c2ccc(O)cc12 | – | inactive | inactive
CN[C@H](CC(=O)O)C(=O)O | inactive | inactive | –
CC(N)(Cc1ccc(O)c(O)c1)C(=O)O (centres undefined) | inactive | inactive | –
CCSC(=N)N | – | inactive | inactive
N=C(N)SCCc1cnc[nH]1 | – | inactive | inactive
CNCCNS(=O)(=O)c1cccc2cnccc12 | inactive | inactive | –
CCCCCCC/C=C\CCCCCCCCC(=O)O | – | inactive | inactive
O=c1[nH]c2ccccc2c2ccccc12 | inactive | inactive | –
CN(C)CCC(c1ccc(Br)cc1)c1ccccn1 (centres undefined) | – | inactive | inactive
CC(=O)C(C)=O | inactive | inactive | –
CNC(=O)c1cc2c(cn1)[nH]c1ccccc12 | – | inactive | inactive
CC(=O)/C(C)=N/O | inactive | inactive | –
COc1cc(/C=C(\C#N)C(=O)Nc2nnc(C(F)(F)F)s2)ccc1OCc1ccc(C(F)(F)F)cc1C(F)(F)F | inactive | inactive | –
CN1CCCC1CCOC(C)(c1ccccc1)c1ccc(Cl)cc1 (centres undefined) | – | inactive | inactive
NC/C=C\C(=O)O | inactive | inactive | –
C#CC(N)CCC(=O)O (centres undefined) | – | inactive | inactive
NC1(C(=O)O)CCCCC1 | – | inactive | inactive
CCCC[C@@]1(C2CCCC2)Cc2cc(OCC(=O)O)c(Cl)c(Cl)c2C1=O | – | inactive | inactive
OC1(c2ccc(Cl)cc2)CCN(Cc2c[nH]c3ccccc23)CC1 | inactive | inactive | –
CCN(c1nc(N)c(C(=O)N=C(N)N)nc1Cl)C(C)C | inactive | inactive | –

SMILES | Potency [1] | Potency [2] | Potency [3]
CCCCCCCCCCCCCCCCCCOC[C@H](COP(=O)([O-])OCC[N+](C)(C)C)OC | – | inactive | inactive
Cc1cc(Cn2cnc3c2C[C@@H](C(=O)O)N(C(=O)C(c2ccccc2)c2ccccc2)C3)ccc1N | inactive | inactive | –
NC(=Nc1ccccc1)NC(=O)c1nc(Cl)c(N)nc1N | – | inactive | inactive
Nn1nnc2ccccc21 | – | inactive | inactive
C=CCN1CCc2c(cc(O)c(O)c2Br)[C@@H](c2ccccc2)C1 | inactive | inactive | –
CN(C)CCCc1cc(C(=O)Nc2ccc(-c3ccncc3)cc2)ccc1O | inactive | inactive | –
NCC(O)c1ccc(O)c(O)c1 (centres undefined) | inactive | inactive | –
CC(C)NC[C@H](O)COc1cccc2ccccc12 | inactive | inactive | –
NC(=O)CC[C@H](N)C(=O)O | inactive | inactive | –
N[C@@H](CCC(=O)N[C@H](CSN=O)C(=O)NCC(=O)O)C(=O)O | – | inactive | –
O=C(O)/C(=C/c1c(C(=O)O)[nH]c2cc(Cl)cc(Cl)c12)c1ccccc1 | inactive | inactive | –
Cc1nc(N=Nc2cc(S(=O)(=O)O)c3cc([N+](=O)[O-])cc(S(=O)(=O)O)c3c2)c(COP(=O)(O)O)c(C=O)c1O | inactive | inactive | –
COc1cc(CC(=O)O)ccc1O | inactive | inactive | –
CC(C)C[C@H](NC(=O)[C@H](O)[C@H](N)Cc1ccccc1)C(=O)O | inactive | inactive | –
CCCCCCCCCCC(C)(C)C(=O)Nc1c(OC)cc(OC)cc1OC | inactive | inactive | –
CC(N)(Cc1ccc(O)cc1)C(=O)O (centres undefined) | inactive | inactive | –
c1ccc2nc(C3=NCCN3)ccc2c1 | inactive | inactive | –
CN1CCN(c2nc3cc(C(F)(F)F)ccc3n3cccc23)CC1 | – | inactive | –
O=C(O)C1CCNCC1 | inactive | inactive | –
COc1ccc(-c2cc3ncc(C)n3c(Nc3ncccc3C(N)=O)n2)cc1OC | inactive | inactive | –
O=C(O)/C=C/c1cnc[nH]1 | inactive | inactive | –
CCCCOC(=O)NS(=O)(=O)c1sc(CC(C)C)cc1-c1ccc(Cn2c(CC)nc3c(C)cc(C)nc32)cc1 | inactive | inactive | –

SMILES | Potency [1] | Potency [2] | Potency [3]
CCCC(=O)NCCc1c2n(c3ccc(OC)cc13)CCCc1ccccc1-2 | inactive | inactive | –
N=C(N)c1ccc(OCCCCCOc2ccc(C(=N)N)cc2)cc1 (tested in a mixture with another compound) | inactive | inactive | –
OCC1NCC(O)C(O)C1O (centres undefined) | inactive | inactive | –
Nc1ncnc2c1nc(Sc1ccc(Cl)cc1)n2[C@H]1OC2COP(=O)(O)O[C@@H]2C1O (some centres undefined) | inactive | inactive | –
CCCCOc1cc(CC2CNC(=O)N2)ccc1OC (centres undefined) | inactive | inactive | –
O=C(O)c1cc2cc(F)ccc2[nH]1 | inactive | inactive | –
O=C(N[C@@H](Cc1ccccc1)C(=O)CCl)OCc1ccccc1 | inactive | inactive | –
CCCn1c(=O)c2c(ncn2C)n(CCC)c1=O | inactive | inactive | –
N[C@H](C(=O)O)[C@H](O)C(=O)O | inactive | inactive | –
CC(O)C(O)[C@H]1CNc2nc(N)[nH]c(=O)c2N1 (some centres undefined) | inactive | inactive | –
COc1ccccc1N1CCN(CCN(C(=O)c2ccc(F)cc2)c2ccccn2)CC1 | – | inactive | –
NOCC(=O)O | inactive | inactive | –
O=C1OC(=O)C2C3CCC(O3)C12 (centres undefined) | inactive | inactive | –
Nc1ncnc2c1nc(Br)n2C1OC2COP(=O)(O)O[C@@H]2C1O (some centres undefined) | inactive | inactive | –
Cc1ccccc1/C=C/C1=NCCN1 | inactive | inactive | –
O=C(OCCN1CCOCC1)C1(c2ccccc2)CCCCC1 | inactive | inactive | –
CC[C@@H]1Cc2cc(O)ccc2C2=C1c1ccc(O)cc1C[C@H]2CC | inactive | inactive | –
CN1C2CCC1CC(OC(c1ccccc1)c1ccccc1)C2 (centres undefined) | inactive | inactive | –
COc1cc(C(O)CO)ccc1O (centres undefined) | inactive | inactive | –
N[C@H](C(=O)O)[C@H](Cc1ccccc1)C(=O)O | – | inactive | –
